The record followed here is PubChem BioAssay (NCI).

Among the test systems are DU-145 prostate; K-562 leukemia; MALME-3M melanoma; MDA-MB-231 breast; RXF 393 renal; SF-268 CNS; SF-295 CNS; SF-539 CNS; UACC-257 melanoma; M14 melanoma; HCT-15 colon; HT29 colon; SNB-19 CNS; U251 CNS; PC-3 prostate; SK-MEL-5 melanoma; UACC-62 melanoma; LOX IMVI melanoma; SK-MEL-28 melanoma.
Assay in all cases: NCI-60 one-dose screen, 48 h (100 = growth as untreated, 0 = no growth, -100 = all killed)
What all share (details): 10 µM unless noted

This is part of a sample that, as a whole, favours compounds with a hit. Of some 83,000 tested, about 20% had one in any assay.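 48-hour exposure, single concentration, 96-well plates; percent growth endpoint where 0 means no net growth. Active: below 10.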 A number with no mark means an inactive call. Calls of active or inactive are those of the source.

Turning to `CCOC(=O)c1nn(CC(O)c2ccccc2)c(NC(=O)Nc2cccc(F)c2)c1C` (stereo unspecified), the growth is 94.4% in the experiment on DU-145 prostate; 92.4% with K-562 leukemia; 100% with MALME-3M melanoma; 90% in the experiment on MDA-MB-231 breast; 107% with RXF 393 renal; 95.4% with SF-268 CNS. Further, the growth was 92.2% in the experiment with SF-295 CNS; 102% in the experiment on SF-539 CNS; 86.8% in the experiment on UACC-257 melanoma; 103% with M14 melanoma; 98% with HCT-15 colon; 101% with HT29 colon. In addition, the growth with SNB-19 CNS was 97.3%; with U251 CNS, 92%; in the experiment on PC-3 prostate, 92.5%; in the experiment on SK-MEL-5 melanoma, 96.7%; in the experiment on UACC-62 melanoma it was 80.8%; in the experiment with LOX IMVI melanoma it was 98.4%. Moreover, in the experiment with SK-MEL-28 melanoma, the growth was 113%.
Turning to `CC1=C2[C@@H](CC1)[C@]1(C)O[C@@](c3ccccc3)(C[C@H]1OC(=O)CO)[C@H]2OC(=O)/C=C/c1ccccc1`, the growth in the experiment with DU-145 prostate was 97.8%; in the experiment on K-562 leukemia it was 70.6%; in the experiment on MALME-3M melanoma, 88.6%; in the experiment on MDA-MB-231 breast, 91.4%; in the experiment on RXF 393 renal, 36.2%; with SF-268 CNS it was 33.1%. In addition, the growth in the experiment on SF-295 CNS is 91%; in the experiment on SF-539 CNS, 111%; in the experiment on UACC-257 melanoma, 103%; in the experiment on M14 melanoma, 96.8%; in the experiment on HCT-15 colon, 92.6%; in the experiment with HT29 colon, 87.2%. Also, the growth in the experiment on SNB-19 CNS was 96.1%; in the experiment on U251 CNS, 88.4%; in the experiment on PC-3 prostate it was 63.2%; in the experiment with SK-MEL-5 melanoma, 88.9%; in the experiment with UACC-62 melanoma, 79%; in the experiment on SK-MEL-28 melanoma, 117%.
Regarding `O=C(Nc1cnc(Nc2ccc(N3CCOCC3)nc2)nc1Oc1ccc(C(F)(F)F)cc1)c1ccncc1`, the growth with DU-145 prostate was 66%; with K-562 leukemia it was 78.7%; in the experiment on MALME-3M melanoma it was 96.9%; in the experiment with MDA-MB-231 breast, 94.5%; with RXF 393 renal it was 93.1%; in the experiment on SF-268 CNS, 86.3%. Moreover, the growth was 104% with SF-295 CNS; -53.1% (active) in the experiment with SF-539 CNS; 92.8% in the experiment on UACC-257 melanoma; 99% in the experiment with M14 melanoma; 96.9% in the experiment with HCT-15 colon; 101% in the experiment with HT29 colon. Moreover, the growth was 91.1% in the experiment with SNB-19 CNS; 92.1% in the experiment with U251 CNS; 97.4% with PC-3 prostate; 95.3% with SK-MEL-5 melanoma; 94.1% in the experiment on UACC-62 melanoma; 86% with LOX IMVI melanoma. In the experiment with SK-MEL-28 melanoma, the growth is 95.8%.
`CN1CCN(Cc2ccc(NC(=O)c3cncc(C#Cc4cnc(N)c5ccc(F)cc45)c3)cc2C(F)(F)F)CC1`: the growth in the experiment with DU-145 prostate is 4.11% (active); with K-562 leukemia, -63.7% (active); in the experiment on MALME-3M melanoma it was -17.2% (active); with MDA-MB-231 breast it was -58.2% (active); in the experiment with RXF 393 renal it was -3.82% (active); with SF-268 CNS it was 29.6%. Further, the growth with SF-295 CNS is 28.2%; in the experiment on SF-539 CNS it was -3.72% (active); with UACC-257 melanoma it was 47.5%; with M14 melanoma, -0.651% (active); in the experiment on HCT-15 colon it was -86.1% (active); with HT29 colon, -56.3% (active). Also, the growth with U251 CNS was -92.4% (active); in the experiment on PC-3 prostate, 18.6%; with SK-MEL-5 melanoma, -21.8% (active); in the experiment on UACC-62 melanoma, 20.6%; in the experiment on LOX IMVI melanoma, -90.3% (active); in the experiment with SK-MEL-28 melanoma, 34.3%.
For `Cc1ccc2c(=O)cc(C(=O)Nc3sc4c(c3C(=O)NCc3cccnc3)CCCC4)oc2c1C`, the growth was 103% in the experiment with DU-145 prostate; 96.4% in the experiment with K-562 leukemia; 99.9% in the experiment with MALME-3M melanoma; 96.9% in the experiment with MDA-MB-231 breast; 116% in the experiment on RXF 393 renal; 93.2% with SF-268 CNS. Also, the growth in the experiment on SF-295 CNS was 102%; in the experiment with SF-539 CNS it was 98.1%; with UACC-257 melanoma it was 104%; in the experiment on M14 melanoma it was 104%; with HCT-15 colon, 103%; in the experiment on HT29 colon, 109%. The growth in the experiment with U251 CNS is 104%; in the experiment on PC-3 prostate, 99.2%; in the experiment with SK-MEL-5 melanoma, 99.7%; with UACC-62 melanoma it was 96.6%; in the experiment with LOX IMVI melanoma, 93.1%; with SK-MEL-28 melanoma, 104%.
Regarding `COc1ccc(C[n+]2c3ccccc3n3c4ccc(N)cc4ccc32)c(OC)c1OC`, the growth with DU-145 prostate is 81%; with K-562 leukemia, 42%; with MALME-3M melanoma, 49.6%; in the experiment with MDA-MB-231 breast, 75.5%; in the experiment on RXF 393 renal, 69.7%; in the experiment on SF-268 CNS, 35%. In addition, the growth with SF-295 CNS is 65.6%; with SF-539 CNS, 52.2%; in the experiment on UACC-257 melanoma, 3.35% (active); in the experiment with M14 melanoma, 87.5%; with HCT-15 colon, 101%; in the experiment on HT29 colon, 39.2%. For the same compound, the growth in the experiment with SNB-19 CNS was 15.5%; in the experiment on U251 CNS, 8.81% (active); in the experiment on PC-3 prostate, 43.3%; with SK-MEL-5 melanoma it was 42.6%; in the experiment on UACC-62 melanoma it was 60.1%; in the experiment with LOX IMVI melanoma it was 85.2%. Further, the growth with SK-MEL-28 melanoma is 64.5%.
As for `COc1cccc(C(=O)NNc2nc(Cl)nc(Cl)n2)c1`, the growth with DU-145 prostate is 105%; in the experiment with K-562 leukemia, 96.7%; with MALME-3M melanoma it was 100%; with MDA-MB-231 breast, 104%; in the experiment with RXF 393 renal it was 109%; in the experiment with SF-268 CNS, 103%. The growth was 101% in the experiment with SF-295 CNS; 100% with SF-539 CNS; 102% with UACC-257 melanoma; 102% in the experiment with M14 melanoma; 98.2% in the experiment on HCT-15 colon; 98.8% with HT29 colon. The growth in the experiment with U251 CNS is 99.2%; with PC-3 prostate, 97.4%; with SK-MEL-5 melanoma, 96.1%; in the experiment with UACC-62 melanoma, 101%; with LOX IMVI melanoma, 97%; with SK-MEL-28 melanoma, 105%.
In the case of `CC1=C(C(=O)Nc2ccccc2)C(c2ccc3c(c2)OCO3)NC(=S)N1` (stereo unspecified), the growth in the experiment on DU-145 prostate is 111%; with K-562 leukemia, 118%; in the experiment with MALME-3M melanoma, 100%; with MDA-MB-231 breast, 106%; in the experiment on RXF 393 renal it was 129%; in the experiment with SF-268 CNS, 106%. The growth in the experiment on SF-295 CNS is 105%; in the experiment with SF-539 CNS, 102%; in the experiment on UACC-257 melanoma it was 107%; in the experiment on M14 melanoma it was 93%; with HCT-15 colon, 101%; in the experiment with HT29 colon it was 109%. Also, the growth was 96.2% in the experiment with SNB-19 CNS; 104% in the experiment on U251 CNS; 95.3% with PC-3 prostate; 102% in the experiment with SK-MEL-5 melanoma; 97.5% in the experiment with UACC-62 melanoma; 96.2% with LOX IMVI melanoma. For the same compound, the growth with SK-MEL-28 melanoma is 112%.
For `O=C(CCCCCNC(=O)c1cc(=O)c(O)co1)Nc1ccccc1`, the growth in the experiment on DU-145 prostate is 103%; in the experiment on K-562 leukemia it was 95.2%; with MALME-3M melanoma it was 102%; in the experiment with MDA-MB-231 breast, 101%; in the experiment on RXF 393 renal, 109%; with SF-268 CNS, 91.8%. The growth was 97.4% in the experiment with SF-295 CNS; 101% in the experiment with SF-539 CNS; 93.8% in the experiment on UACC-257 melanoma; 96.3% in the experiment with M14 melanoma; 91.5% in the experiment with HCT-15 colon; 106% in the experiment with HT29 colon. Besides, the growth with SNB-19 CNS was 101%; with U251 CNS, 89.9%; with PC-3 prostate, 99.7%; in the experiment with SK-MEL-5 melanoma, 101%; with UACC-62 melanoma, 97.9%; in the experiment on LOX IMVI melanoma it was 92.7%. For the same compound, the growth with SK-MEL-28 melanoma was 104%.
On to `N#Cc1cncc(-c2ccc3ncnc(Nc4cccc(Cl)c4)c3c2)c1`, for which the growth is 63.4% in the experiment with DU-145 prostate; 87% in the experiment on K-562 leukemia; 76.8% in the experiment on MALME-3M melanoma; 66.6% in the experiment with MDA-MB-231 breast; 45.9% with RXF 393 renal; 68.5% in the experiment with SF-268 CNS. Besides, the growth with SF-295 CNS was 76%; with SF-539 CNS it was 78%; in the experiment on UACC-257 melanoma, 72.6%; with M14 melanoma it was 83.8%; with HCT-15 colon, 77.9%; in the experiment with HT29 colon, 66.8%. Moreover, the growth was 62.1% with U251 CNS; 63.5% in the experiment on PC-3 prostate; 75.4% in the experiment with SK-MEL-5 melanoma; 81.7% with UACC-62 melanoma; 91.1% in the experiment with LOX IMVI melanoma; 81.8% in the experiment with SK-MEL-28 melanoma.
As for `O=C(Nc1ncc(Cc2cc(C(F)(F)F)ccc2Cl)s1)c1cccs1`, the growth in the experiment with DU-145 prostate is 72.7%; with K-562 leukemia, 10.7%; in the experiment on MALME-3M melanoma it was 50.7%; in the experiment on MDA-MB-231 breast, 77.8%; in the experiment on RXF 393 renal, 42.7%; with SF-268 CNS, 63.9%. Further, the growth in the experiment on SF-295 CNS was 41%; in the experiment on SF-539 CNS, 79.7%; in the experiment on UACC-257 melanoma, 73.3%; in the experiment on M14 melanoma, 49.3%; in the experiment with HCT-15 colon, 21.9%; with HT29 colon, 18.6%. The growth in the experiment with SNB-19 CNS was 65%; in the experiment on PC-3 prostate, 50.1%; with SK-MEL-5 melanoma, 37.7%; in the experiment on UACC-62 melanoma, 46.1%; in the experiment with LOX IMVI melanoma, 58.8%; with SK-MEL-28 melanoma it was 67.5%.
Regarding `[2H]C([2H])([2H])Oc1ccc(F)cc1/C=C/C(=O)/C=C(/C=C/c1cc(F)ccc1OC([2H])([2H])[2H])OB(F)F`, the growth in the experiment with DU-145 prostate was 85.1%; with K-562 leukemia, 47.6%; in the experiment with MALME-3M melanoma, 68.7%; with MDA-MB-231 breast, 98.4%; in the experiment on RXF 393 renal, 100%; in the experiment with SF-268 CNS, 98.6%. In addition, the growth with SF-295 CNS was 101%; in the experiment with SF-539 CNS, 113%; with UACC-257 melanoma, 78.7%; with M14 melanoma it was 70.1%; in the experiment with HCT-15 colon it was 63.8%; in the experiment with HT29 colon, 80.2%. In addition, the growth is 43.3% in the experiment on U251 CNS; 66.7% in the experiment with PC-3 prostate; 94.5% with SK-MEL-5 melanoma; 68.8% in the experiment on UACC-62 melanoma; 57.1% with LOX IMVI melanoma; 94.2% in the experiment with SK-MEL-28 melanoma.
